Laboratory results taken from PubChem BioAssay (NCATS).
“And” between values parts separate entries of the source, which are not always exact repeats. Equal values may be shown once. Records with an inconclusive call do not appear. The source made the active and inactive calls. Unless noted, calls follow the shape of the dose curve; as a rule, active = well fitted curve in the direction sought with a large enough effect; inconclusive = small, poorly fitted or top-dose-only effect, or another doubt; inactive = no such curve, though single readings can be large; an effect the other way counts as inactive or inconclusive.

What was measured:
[1] = biological target: Thyroid hormone receptor beta (Homo sapiens) (UniProt P10828); assay: qHTS assay for small molecule agonists of thyroid hormone receptor beta signaling (AID 588545; calls by dose curve); settings: TR-UAS-bla GripTite HEK 293, beta-lactamase ratio, agonist mode, 18 h, percent of T3 response, DMSO as zero; series mostly up to 76.7 µM
In short: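 HEK 293 TR-UAS-bla; agonist mode; 18 hrs, 37 C; CCF4, ex 405/em 460 and 530 nm; norm. T3 10 nM = 100%, DMSO = 0%; Hill fit → EC50, efficacy.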

[2] = qHTS assay for small molecule antagonists of retinoid X receptor alpha signaling (AID 588546; active = well fitted inhibition curve with a large enough effect in the signal ratio, with a control signal flat, not every such curve was filed as active; the % refers to the signal ratio;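 also: cells stimulated with 9-cis-retinoic acid as agonist; % is scaled to controls: 0 for no effect and ±100 for the full control effect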); settings: HEK293T RXRa-UAS-bla, beta-lactamase ratio, antagonist mode; measured here: W530 green channel, cytotoxicity proxy
In short: (§1)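 Beta-lactamase reporter inhibition, read as CCF4 fluorescence ratio (ex 405, em 460/530 nm) after 2 h at RT. HEK293T UAS-bla cells, 2500/well, were stimulated with 9-cis-RA at 500 or 100 nM final alongside test compound for 18 h at 37 C.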

[3] = biological target: Retinoic acid receptor RXR-alpha (Homo sapiens) (UniProt P19793); assay: as above; settings: HEK293T RXRa-UAS-bla, beta-lactamase ratio, antagonist mode
In short: as §1

[4] = biological target: Thyroid hormone receptor beta (Homo sapiens) (UniProt P10828); assay: qHTS assay for small molecule antagonists of thyroid hormone receptor beta signaling (AID 588547; active = well fitted inhibition curve with a large enough effect in the signal ratio, with a control signal flat, not every such curve was filed as active; the % refers to the signal ratio;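 also: cells stimulated with 0.4 nM T3 agonist during compound exposure; % is scaled to controls: 0 for no effect and ±100 for the full control effect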); settings: TR-UAS-bla HEK293, beta-lactamase ratio, antagonist mode, 18 h
In short: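 TR-UAS-bla GripTite HEK293 cells in 2% charcoal/dextran FBS medium; compounds 0.59 nM to 92 uM with T3 at 0.4nM final, 18 h at 37 C. Beta-lactamase read by CCF4 fluorescence (460/530 nm); Hill fits gave IC50 and efficacy.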

[5] = biological target: Voltage-gated inwardly rectifying potassium channel KCNH2 (Homo sapiens) (UniProt Q12809); assay: qHTS Assay for Small Molecule Inhibitors of the Human hERG Channel Activity (AID 588834); settings: U2OS BacMam hERG, FluxOR thallium flux fluorescence; series mostly up to 92.2 µM;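 also: top concentration of the series differs between compounds; % is scaled to controls: 0 for no effect and ±100 for the full control effect; lower thallium flux fluorescence means stronger hERG block; nearly all actives have a fitted effect of over 50% in size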
In short: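 hERG-BacMam U2OS, 2000 cells/well; 0.7X FluxOR loading 1 hr RT dark; cpd ~10 min 37 °C; stim buffer; FDSS fluorescence 2 min @ 1 s; AC50 Hill fit.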

[6] = qHTS assay for small molecule agonists of the antioxidant response element (ARE) signaling pathway (AID 651741; active = well fitted activation curve with a large enough effect in the signal ratio; the % refers to the signal ratio; also: potency is read from the fitted curve at half-maximal effect; as to activation: % of control where 0% means no effect); settings: HepG2 ARE-bla reporter, beta-lactamase FRET ratio, 16 h; series mostly up to 96 µM
In short: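 HepG2 ARE-bla cells plated at 2,000 cells/well and incubated 5 h at 37 C/5% CO2 received 23 nL compound in DMSO. After 16 h at 37 C, LiveBLAzer B/G FRET substrate was applied for 2 h at room temperature and fluorescence read.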

[7] = qHTS assay for small molecule activators of the p53 signaling pathway (AID 651743; active = well fitted activation curve with a large enough effect in the signal ratio, not every such curve was filed as active; the % refers to the signal ratio; also: % of control where 0% means no effect); settings: HCT-116 p53RE-bla, beta-lactamase FRET ratio, 16 h; stronger effect = higher value
In short: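 HCT-116 p53RE-bla, 4,000 cells/well; 5 h settle; cpd/DMSO 16 h, 37 C; LiveBLAzer B/G 2 h RT; fluorescence intensity.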

[8] = qHTS assay for small molecule activators of the nuclear factor-kappa B (NF-kB) signaling pathway (AID 651749; active = well fitted activation curve with a large enough effect in the signal ratio; the % refers to the signal ratio; also: % of control where 0% means no effect); settings: NF-kB-bla ME-180 cells, beta-lactamase FRET ratio, 16 h; stronger effect = higher value
In short: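 Incubation lasted 16 hr at 37C in 5% CO2 after 23 nL compound addition to ME-180 NF-kB-bla cells. Activation appears as beta-lactamase-mediated FRET loss.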

[9] = qHTS assay for small molecule disruptors of the mitochondrial membrane potential - 1 hr assay (AID 651754; calls by dose curve; also: % is scaled to controls: 0 for no effect and ±100 for the full control effect; nearly all actives have a fitted effect of over 35% in size); settings: series mostly up to 92.2 µM
In short: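 Steps: seed HepG2 cells and let attach overnight; pin-transfer compound or vehicle; incubate 1 hr at 37C; add Mito-MPS dye for 30 min; read two-channel fluorescence for monomer and aggregate forms.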

[10] = qHTS assay for small molecule disruptors of the mitochondrial membrane potential - 5 hr assay (AID 651755; calls by dose curve; also: % is scaled to controls: 0 for no effect and ±100 for the full control effect; nearly all actives have a fitted effect of over 40% in size); settings: JC-1-type ratio dye; series mostly up to 92.2 µM
In short: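 HepG2 cells (2,000/well), attached overnight, exposed to compound 5 hr at 37C, then Mito-MPS dye 30 min. Fluorescence read for monomers (490/535 nm) and aggregates (540/590 nm).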

[11] = qHTS assay for environmental chemicals that activate the Aryl hydrocarbon Receptor (AhR) signaling pathway (AID 651777); settings: 1A2-DRE human hepatoma cells, luciferase, 24 h; activation: stronger effect = higher value; also: nearly all actives have a fitted effect of over 15% in size; also: potency is read from the fitted curve at half-maximal effect; as to activation: % of control where 0% means no effect
In short: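 Following a 24 hr incubation with test chemicals at 37 C and 5% CO2, 1A2-DRE human hepatoma cells received One-Glo reagent; after 30 min at room temperature, luciferase output reflected CYP1A2 induction via AhR.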

[12] = biological target: Peroxisome proliferator-activated receptor alpha (Homo sapiens) (UniProt Q07869); assay: qHTS assay for small molecule agonists of the peroxisome proliferator-activated receptor alpha (PPARalpha) signaling pathway (AID 651778); settings: PathHunter PPARalpha complementation, chemiluminescence, 6 h; stronger effect = higher value; also: % of control where 0% means no effect
In short: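 Enzyme-fragment complementation assay in which ligand-bound PPARalpha translocates and forms an active enzyme that generates chemiluminescence. Cells were plated overnight, exposed to compound for 6 hr at 37 C, and then given detection reagent for 60 min at room temperature.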

[13] = qHTS assay for small molecule agonists of the antioxidant response element (ARE) signaling pathway measured by Nrf2-dependant transcriptional activity - cell viability counter screen (AID 720653; active = well fitted curve in the direction sought with a large enough effect in the repeat runs; an effect the other way counts as inactive or inconclusive; also: % is scaled to controls: 0 for no effect and ±100 for the full control effect); settings: ARE-bla HepG2 viability, CellTiter-Glo ATP luminescence, 16 h; stronger effect = lower value
In short: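 ARE-bla HepG2 cells treated with compounds for 16 h at 37C; this counter screen measures viability as intracellular ATP by CellTiter-Glo luminescence after 30 min at room temperature.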

[14] = biological target: Tumor necrosis factor (Homo sapiens) (UniProt P01375); assay: qHTS assay to identify small molecules that stimulate Tumor Necrosis Factor-alpha (TNF-alpha) secretion (AID 651757; active = well fitted curve in the direction sought with a large enough effect in the signal ratio; the % refers to the signal ratio; also: 0% is about no effect); settings: Human cells, HTRF 665/615 ratio; series mostly up to 92.2 µM
In short: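 Secreted TNF-alpha from compound-treated THP-1 cells (17 hrs, 37 C) was quantified with a homogeneous time-resolved fluorescence antibody assay.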

[15] = biological target: Nuclear receptor ROR-gamma (Homo sapiens) (UniProt P51449); assay: qHTS assay for small molecule antagonists of the retinoid-related orphan receptor gamma (ROR-gamma) signaling pathway (AID 651802); settings: ROR-gamma antagonist cell reporter assay; series mostly up to 92.2 µM; also: nearly all actives have a fitted effect of over 60% in size; also: potency is read from the fitted curve at half-maximal effect
In short: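 Antagonism is scored as a fall in luminescence from a RORE-luciferase reporter in CHO cells expressing ROR under a TET-inducible promoter, measured 16hr after doxycycline induction in the presence of compound.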

[16] = qHTS assay for small molecule antagonists of the retinoid-related orphan receptor gamma (ROR-gamma) signaling pathway - cell viability counter screen (AID 720652; active = well fitted curve in the direction sought with a large enough effect in the repeat runs; an effect the other way counts as inactive or inconclusive;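 also: CHO reporter cells with doxycycline-induced ROR-gamma expression; compound exposure lasted 16 hr before ATP read; % is scaled to controls: 0 for no effect and ±100 for the full control effect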); settings: RORgamma reporter cell line viability counter screen; series mostly up to 92.2 µM
In short: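 Cytotoxicity is quantified via intracellular ATP (CellTiter-Glo luminescence) in doxycycline-induced CHO ROR response element-luciferase reporter cells treated with compound for 16 hr at 37 C, 5% CO2.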

[17] = qHTS assay for small molecule agonists of retinoid X receptor alpha signaling (AID 588544; calls by dose curve;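 as to activation: 0% = DMSO basal wells and 100% = reference agonist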); settings: HEK293T RXRa-UAS-bla, beta-lactamase reporter, 18 h; 530 nm emission
[18] = biological target: Retinoic acid receptor RXR-alpha (Homo sapiens) (UniProt P19793); assay: as above; settings: HEK293T RXRa-UAS-bla, beta-lactamase reporter, 18 h; series mostly up to 76.7 µM
[19] = qHTS assay for small molecule agonists of the antioxidant response element (ARE) signaling pathway measured by Nrf2-dependant transcriptional activity (AID 720636; active = well fitted curve in the direction sought with a large enough effect in the repeat runs; an effect the other way counts as inactive or inconclusive;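 also: HepG2 cells with an ARE-driven luciferase reporter; % of control where 0% means no effect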); settings: ARE-luc HepG2, Nrf2 luciferase reporter, 16 h; series mostly up to 92.4 µM
In short: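 ONE-Glo luminescence, read 30 min after reagent addition at room temperature, reflected ARE reporter activity in HepG2 cells that had been incubated with compound for 16 hr at 37 C in 1% dialyzed FBS.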

[20] = qHTS assay to identify small molecules that stimulate interleukin-8 (IL-8) secretion (AID 651758; active = well fitted activation curve with a large enough effect in the signal ratio; the % refers to the signal ratio; also: 0% is about no effect); settings: HTRF ratio (665/615); series mostly up to 92.2 µM
In short: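 THP-1 cells (2000/well) exposed to compound 16 h at 37 C; secreted IL-8 then detected by HTRF with cryptate- and XL665-labelled anti-IL-8 antibody pair after 1-3 h at room temperature.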

Chain of Voltage-gated inwardly rectifying potassium channel KCNH2 (Homo sapiens) (Q12809 whole entry, looked up): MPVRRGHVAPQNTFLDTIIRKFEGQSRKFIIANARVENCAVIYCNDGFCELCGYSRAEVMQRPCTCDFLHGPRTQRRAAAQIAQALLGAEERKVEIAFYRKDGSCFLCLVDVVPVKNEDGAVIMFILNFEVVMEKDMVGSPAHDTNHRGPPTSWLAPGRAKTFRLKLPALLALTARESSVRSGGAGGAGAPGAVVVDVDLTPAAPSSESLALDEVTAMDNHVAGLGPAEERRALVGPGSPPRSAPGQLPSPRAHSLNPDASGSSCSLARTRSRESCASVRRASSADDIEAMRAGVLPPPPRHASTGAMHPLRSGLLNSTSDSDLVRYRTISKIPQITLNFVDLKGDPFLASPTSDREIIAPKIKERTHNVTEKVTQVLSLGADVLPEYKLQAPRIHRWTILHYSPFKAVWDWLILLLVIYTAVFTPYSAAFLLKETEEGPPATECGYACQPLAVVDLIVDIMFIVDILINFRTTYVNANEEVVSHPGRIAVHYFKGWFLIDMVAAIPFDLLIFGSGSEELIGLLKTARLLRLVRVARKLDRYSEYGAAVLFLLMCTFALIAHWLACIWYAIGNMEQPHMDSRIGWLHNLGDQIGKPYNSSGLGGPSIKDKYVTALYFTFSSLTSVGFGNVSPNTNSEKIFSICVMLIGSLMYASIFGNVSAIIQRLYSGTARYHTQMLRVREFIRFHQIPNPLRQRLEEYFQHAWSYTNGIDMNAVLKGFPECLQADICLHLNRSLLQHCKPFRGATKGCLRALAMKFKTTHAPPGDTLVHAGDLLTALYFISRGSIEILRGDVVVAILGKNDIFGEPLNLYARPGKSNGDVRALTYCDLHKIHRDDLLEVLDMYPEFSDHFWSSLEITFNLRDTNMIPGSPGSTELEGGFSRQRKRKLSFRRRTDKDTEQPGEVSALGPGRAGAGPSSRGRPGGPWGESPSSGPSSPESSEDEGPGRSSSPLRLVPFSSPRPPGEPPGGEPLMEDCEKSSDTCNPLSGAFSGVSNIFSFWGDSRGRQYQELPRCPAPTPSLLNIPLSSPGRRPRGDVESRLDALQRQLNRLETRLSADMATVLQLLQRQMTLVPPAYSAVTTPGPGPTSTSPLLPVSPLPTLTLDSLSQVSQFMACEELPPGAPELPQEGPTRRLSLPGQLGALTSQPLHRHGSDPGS
Chain of Thyroid hormone receptor beta (Homo sapiens) (P10828 whole entry, looked up): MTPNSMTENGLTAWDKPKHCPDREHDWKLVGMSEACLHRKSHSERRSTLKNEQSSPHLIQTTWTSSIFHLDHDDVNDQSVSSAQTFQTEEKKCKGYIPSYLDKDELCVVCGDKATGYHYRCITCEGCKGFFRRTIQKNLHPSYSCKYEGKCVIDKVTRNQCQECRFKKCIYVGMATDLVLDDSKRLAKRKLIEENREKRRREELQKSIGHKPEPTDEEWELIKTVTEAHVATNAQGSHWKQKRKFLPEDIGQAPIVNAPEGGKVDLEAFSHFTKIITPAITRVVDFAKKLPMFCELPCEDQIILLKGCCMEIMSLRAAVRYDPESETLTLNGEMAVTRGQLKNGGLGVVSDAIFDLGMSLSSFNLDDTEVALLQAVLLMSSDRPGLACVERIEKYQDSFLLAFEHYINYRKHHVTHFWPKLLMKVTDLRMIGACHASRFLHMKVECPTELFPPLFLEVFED
Chain of Nuclear receptor ROR-gamma (Homo sapiens) (P51449 whole entry, looked up): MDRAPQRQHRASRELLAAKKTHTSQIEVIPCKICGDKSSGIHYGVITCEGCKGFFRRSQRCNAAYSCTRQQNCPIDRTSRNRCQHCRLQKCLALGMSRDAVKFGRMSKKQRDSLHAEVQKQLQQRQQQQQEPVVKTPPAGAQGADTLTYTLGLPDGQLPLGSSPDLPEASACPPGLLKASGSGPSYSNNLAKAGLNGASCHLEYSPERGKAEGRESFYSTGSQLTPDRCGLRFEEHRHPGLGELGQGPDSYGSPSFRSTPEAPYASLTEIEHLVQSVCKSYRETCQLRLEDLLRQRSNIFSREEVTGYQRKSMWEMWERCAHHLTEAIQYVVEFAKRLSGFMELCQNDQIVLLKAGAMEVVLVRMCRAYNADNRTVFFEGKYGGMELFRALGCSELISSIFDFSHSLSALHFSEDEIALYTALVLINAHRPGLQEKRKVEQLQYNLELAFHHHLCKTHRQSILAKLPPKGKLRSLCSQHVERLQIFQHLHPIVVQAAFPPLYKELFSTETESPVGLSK
Chain of Tumor necrosis factor (Homo sapiens) (P01375 whole entry, looked up): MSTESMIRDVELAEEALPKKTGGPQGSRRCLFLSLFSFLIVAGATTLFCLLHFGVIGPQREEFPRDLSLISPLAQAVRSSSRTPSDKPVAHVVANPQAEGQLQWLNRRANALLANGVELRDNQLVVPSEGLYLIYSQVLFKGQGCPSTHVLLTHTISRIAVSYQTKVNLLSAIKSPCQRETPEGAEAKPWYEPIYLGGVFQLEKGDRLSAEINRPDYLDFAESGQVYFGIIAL
Chain of Retinoic acid receptor RXR-alpha (Homo sapiens) (P19793 whole entry, looked up): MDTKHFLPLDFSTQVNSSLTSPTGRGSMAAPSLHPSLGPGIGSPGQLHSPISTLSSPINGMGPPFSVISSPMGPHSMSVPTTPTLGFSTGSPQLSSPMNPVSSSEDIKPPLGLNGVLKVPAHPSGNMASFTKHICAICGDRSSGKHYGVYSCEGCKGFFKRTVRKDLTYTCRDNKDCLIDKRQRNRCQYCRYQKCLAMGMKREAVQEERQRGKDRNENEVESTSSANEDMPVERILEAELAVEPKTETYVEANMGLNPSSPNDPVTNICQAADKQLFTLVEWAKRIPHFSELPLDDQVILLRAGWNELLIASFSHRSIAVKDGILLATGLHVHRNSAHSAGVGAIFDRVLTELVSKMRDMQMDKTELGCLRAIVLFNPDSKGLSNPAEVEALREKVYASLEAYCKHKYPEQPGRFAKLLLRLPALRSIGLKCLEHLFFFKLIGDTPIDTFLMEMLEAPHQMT
Chain of Peroxisome proliferator-activated receptor alpha (Homo sapiens) (Q07869 whole entry, looked up, the tested form may be a part): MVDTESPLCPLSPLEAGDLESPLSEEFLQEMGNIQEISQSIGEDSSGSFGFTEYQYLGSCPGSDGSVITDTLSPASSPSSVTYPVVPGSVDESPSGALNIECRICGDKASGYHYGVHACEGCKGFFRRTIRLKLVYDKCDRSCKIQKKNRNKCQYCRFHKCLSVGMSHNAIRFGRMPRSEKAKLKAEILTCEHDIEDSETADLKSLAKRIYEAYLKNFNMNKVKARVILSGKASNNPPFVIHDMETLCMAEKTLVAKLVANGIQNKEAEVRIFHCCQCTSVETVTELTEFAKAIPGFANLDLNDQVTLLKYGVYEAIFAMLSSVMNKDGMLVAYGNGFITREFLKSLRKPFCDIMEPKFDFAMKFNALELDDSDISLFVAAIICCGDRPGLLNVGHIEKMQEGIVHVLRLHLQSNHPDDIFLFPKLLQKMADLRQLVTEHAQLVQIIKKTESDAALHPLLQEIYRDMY

COc1ccc(N=[N+]([O-])c2ccc(OC)cc2)cc1
active: Potency [6] 37.6 µM | Potency [11] 1.12 µM
inactive: outcome [1] | max response [3] -10.1% | activity change % (negative = inhibition) [4] 11.6% | Potency [5] | activation [7] -0.811% | activation [8] 0.0779% | Potency [9] | Potency [10] | max response [12] -3.57% | max response [13] -28.6%
-4.97%: max response [2]

S=C([S-])NCCNC(=S)[S-].[Zn+2]
inactive: outcome [1] | activity change % (negative = inhibition) [4] 6.23% and -0.322% | Potency [5] | Potency [9] | Potency [10] | Potency [14] | activation [11] 0.897% and 8.85% and 0.332% | max response [12] -15.1% and -9.87% and -6.7% | Potency [15] | Potency [16] | max response [13] -3.47% and -31.7% and -9.84%

[O-]/[N+](=N\O)c1ccccc1
inactive: outcome [1] | Potency [5] | activation [7] -2.28% | Potency [10] | Potency [14] | activation [11] 5.58% | max response [12] -0.0477% | Potency [15] | Potency [16] | max response [13] -5.46%

CC(=O)Nc1ccc(N)cc1
6.27%: max response [2]
inactive: outcome [18] | max response [3] 0.952% | Potency [5] | activation [7] 0.791% | activation [8] -0.653% | Potency [9] | Potency [10] | Potency [14] | activation [11] -0.109% | Potency [15] | outcome [19] | Potency [16] | max response [13] 2.9%
-9.56%: max response [17]

C[C@@H]1CC2(OC3C[C@@]4(C)C5=CC[C@H]6C(C)(C)C(O[C@@H]7OC[C@@H](O)[C@H](O)[C@H]7O)CC[C@@]67C[C@@]57CC[C@]4(C)C31)OC(O)C1(C)OC21 (stereo partly specified)
active: Potency [6] 75 µM | Potency [15] 21.1 µM
inactive: outcome [1] | Potency [5] | activation [7] -4.93% | activation [8] -1.92% | Potency [9] | Potency [10] | Potency [14] | Potency [20] | activation [11] -0.875% | max response [12] 8.86% | outcome [19]

COc1ccccc1[N+](=O)[O-]
-6.53% and 1.73%: max response [2]
inactive: outcome [1] | max response [3] 20.4% and 0.175% | activity change % (negative = inhibition) [4] -3.34% and -9.45% | Potency [5] | Potency [6] | activation [7] -2.31% and 1.29% | Potency [9] | Potency [10] | Potency [14] | activation [11] 0.316% and 0.0004% | max response [12] -1.42% and -1.21% | Potency [15] | outcome [19] | Potency [16] | max response [13] -18.6% and -4.26%

CC1CCCO1 (stereo unspecified)
11.5%: max response [17]
inactive: outcome [18] | activity change % (negative = inhibition) [4] 1.5% | Potency [5] | Potency [6] | activation [7] -2.21% | activation [8] -0.396% | Potency [9] | Potency [10] | Potency [14] | activation [11] 2.22% | max response [12] 0.088% | Potency [15] | outcome [19] | Potency [16]

CC(C)(c1cc(Br)c(OCC(Br)CBr)c(Br)c1)c1cc(Br)c(OCC(Br)CBr)c(Br)c1 (stereo unspecified)
-15.9%: max response [2]
inactive: max response [3] 2.49% | activity change % (negative = inhibition) [4] -9.17% | Potency [5] | Potency [6] | activation [7] 2.84% | Potency [14] | Potency [20] | activation [11] -1.38% | Potency [15] | outcome [19] | Potency [16] | max response [13] -4.49%
